Results filed as inconclusive are left out. The source made the active and inactive calls. Calls follow the shape of the dose curve; as a rule, active = well fitted inhibition curve with a large enough effect; inconclusive = small, poorly fitted or top-dose-only effect; inactive = flat fitted curve, though single readings scatter.
Legend:
[1] = Drug repurposing screens with cells derived from glioblastoma tumor samples (AID 1345199); conditions: GBM patient neurospheres viability, ATP luminescence, 48 h; also: nearly all actives have a fitted effect of over 40% in size
In short: (§1)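 Four patient lines of CD133+ GBM neurospheres were screened at several concentrations; hits were retested in those lines plus three slower-growing GBM lines, using 48-hour treatment and ATP-based viability.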

astro = control astrocytes; assay: as above; conditions: viability, ATP luminescence, 48 h; series mostly up to 45.9 µM
In short: as §1

[2] = at 20 µM (top of the series), tumour line C
[3] = at 21.2 µM (top of the series), tumour line B
[4] = at 21.2 µM (top of the series), tumour line D
[5] = at 21.3 µM (top of the series), tumour line A
[6] = at 45.9 µM (top of the series), tumour line B
[7] = at 45.9 µM (top of the series), tumour line D
[8] = at 46 µM (top of the series), tumour line A
[9] = at 46.1 µM (top of the series), tumour line C
% is scaled to controls: 0 for no effect and ±100 for the full control effect.

CC(=O)Nc1c(I)c(C(=O)N[C@H]2C(O)O[C@H](CO)[C@@H](O)[C@@H]2O)c(I)c(N(C)C(C)=O)c1I (stereo not given in full)
inactive: activity, negative = cell killing [1, 2] -5.11% | activity, negative = cell killing [1, 3] -5.7% | activity, negative = cell killing [1, 4] -16.2% | activity, negative = cell killing [1, 5] -16.4% | Potency (astro)

O[C@@H]([C@H](O)[C@H](O)CBr)[C@H](O)CBr
inactive: activity, negative = cell killing [1, 6] -6.4% | activity, negative = cell killing [1, 7] -10.8% | activity, negative = cell killing [1, 8] -25.7% | activity, negative = cell killing [1, 9] 4.72% | Potency (astro)

CC(=O)Oc1cc(C(F)(F)F)ccc1C(=O)O
inactive: activity, negative = cell killing [1, 2] -16.9% | activity, negative = cell killing [1, 3] -19.3% | activity, negative = cell killing [1, 4] -15.7% | activity, negative = cell killing [1, 5] -29% | Potency (astro)

FCOC(C(F)(F)F)C(F)(F)F
inactive: activity, negative = cell killing [1, 6] -14% | activity, negative = cell killing [1, 7] -24.3% | activity, negative = cell killing [1, 8] -28% | activity, negative = cell killing [1, 9] -24.9% | Potency (astro)

O=C1c2c(O)cccc2[C@H]([C@@H]2O[C@H](CO)[C@@H](O)[C@H](O)[C@H]2O)c2cc(CO)cc(O)c21
inactive: activity, negative = cell killing [1, 6] -6.89% | activity, negative = cell killing [1, 7] -4.21% | activity, negative = cell killing [1, 8] -19.8% | activity, negative = cell killing [1, 9] -2.48% | Potency (astro)

CCN(CC)CCOC[C@H]1O[C@@H](O)[C@H](OCCN(CC)CC)[C@@H](O)[C@@H]1O
inactive: activity, negative = cell killing [1, 6] -9.61% | activity, negative = cell killing [1, 7] -16.5% | activity, negative = cell killing [1, 8] -26.4% | activity, negative = cell killing [1, 9] -24.8% | Potency (astro)

C[C@]12CC[C@@H]3c4ccc(O)cc4CC[C@H]3[C@@H]1CC[C@@H]2OP(=O)(O)O
inactive: activity, negative = cell killing [1, 6] -7.23% | activity, negative = cell killing [1, 7] -13% | activity, negative = cell killing [1, 8] -23.9% | activity, negative = cell killing [1, 9] 22.6% | Potency (astro)

O=C(CO)[C@@H](O)[C@H](O)[C@@H](O)C(=O)O
inactive: activity, negative = cell killing [1, 6] -4.69% | activity, negative = cell killing [1, 7] -4.84% | activity, negative = cell killing [1, 8] -22.3% | activity, negative = cell killing [1, 9] -9.16% | Potency (astro)

CCCCCCCCCCCC(=O)OCC(O)CO (stereo not given)
inactive: activity, negative = cell killing [1, 6] -6.19% | activity, negative = cell killing [1, 7] -1.8% | activity, negative = cell killing [1, 8] -27.7% | activity, negative = cell killing [1, 9] -2.49% | Potency (astro)

— PubChem BioAssay (NCATS)
